Screening results as filed in PubChem BioAssay.
HPGD inh = blocks human HPGD enzyme activity. P15428. purified HPGD, NADH fluorescence kinetic, PGE2 substrate. Potency, µM, for inactives: at the top dose activity change, negative = inhibition, usual class: inhibitors. 150,000 tested, 4.3% active. AID 894; active means well fitted inhibition curve with a large enough effect, not every such curve was filed as active; inconclusive means small, poorly fitted or top-dose-only effect, or another doubt; inactive means no such curve, though single readings can be large or run the other way; further: potency means the concentration at half of the fitted maximal effect; on the % scale 0 is the no-effect control and ±100 the full control effect
Target sequence (P15428 whole entry, looked up): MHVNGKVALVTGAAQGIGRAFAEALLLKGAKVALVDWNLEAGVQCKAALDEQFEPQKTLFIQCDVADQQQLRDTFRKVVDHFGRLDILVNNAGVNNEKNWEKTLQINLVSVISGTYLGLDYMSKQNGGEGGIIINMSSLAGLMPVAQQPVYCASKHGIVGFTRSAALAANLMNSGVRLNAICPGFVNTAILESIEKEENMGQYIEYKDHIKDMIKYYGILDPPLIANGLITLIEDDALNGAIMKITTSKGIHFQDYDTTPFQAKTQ
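NADH formation kinetics: reaction with 30 uM PGE2 and 1 mM NAD+ (final), 20 nM enzyme, Tris-HCl pH 8 with Tween 20, after 15 min compound preincubation at room temperature. Fluorescence change, last versus first of five reads.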
CBFb RUNX1 block = blocks binding between human CBF-beta and RUNX1. AlphaScreen CBFb-His/RUNX1-biotin binding, biochemical. Q01196+Q13951. 230,000 tested, under 10 active. Potency, µM (doses to about 59.8 µM), for the others: top-dose activity, negative = inhibition, most hits filed as inhibitors; further: % of control where 0% means no effect
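AlphaScreen proximity signal reports loss of binding between His-tagged CBF-beta and biotin-labelled RUNX1, each at 30 nM. Proteins are pre-associated for 20 minutes, compounds added for 15 minutes, then beads for 90 minutes, all at ambient temperature.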
PNC inhibitor = perinucleolar compartment assembly inhibition; AID 2417; 140,000 tested, 3.1% active; activity change (PNC), negative = inhibition, % at 10 µM; PC3M PTB-GFP, PNC prevalence imaging, 16 h; active compounds read low;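 active means readout at or below -70, meaning at least 70% loss of cells showing the perinucleolar compartment, a nuclear body marking cancer cells; inconclusive means readout between -30 and a set limit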;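 further: plate controls were DMSO wells for no effect and camptothecin positive control wells for full effect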
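Read-out is percentage of cells bearing a perinucleolar compartment, from automated 20x imaging of fixed, Hoechst-stained PC3M PTB-GFP cells. Cells were seeded 4 h, then exposed 16 h to compound (23 nl of library stock) in duplicate plates.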
HTT aggregate = inhibitors of mutant huntingtin aggregate formation in PC12 cells; PC12 HttQ103-GFP aggregates, Acumen cytometry, 40 h; 220,000 tested, 1.1% active; Potency, µM (highest dose often 46.1 µM), for the others: at the highest dose activity change, negative = inhibition, usual class: inhibitors; further: potency means the concentration at half of the fitted maximal effect; on the % scale 0 is the no-effect control and ±100 the full control effect; nearly all actives have a fitted effect of over 60% in size
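Aggregates are detected as GFP objects 1–25 µm with signal 6 STDEV over background in lysates of induced PC12 cells. These carry Huntingtin exon 1 with 103 glutamines fused to GFP under an ecdysone promoter; compounds titrated.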
HTT cytoprotect = protects HTT-Q103 PC12 cells, measured by ATP | PC12 HTT-Q103 induced, cytoprotection, ATP luminescence, 40 h | Potency, µM (top dose mostly 56.4 µM), inactives show cytoprotection (ATP increase), usual class: activators | 230,000 tested, 0.14% active | AID 1471; further: potency means the concentration at half of the fitted maximal effect; % of control where 0% means no effect; nearly all actives have a fitted effect of over 45% in size
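Huntington model: PC12 line, ecdysone-inducible HTTQ103 exon1–GFP, tebufenozide 100 nM. Test articles in a dose series. Endpoint luminescence from cellular ATP.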
ALDH1A1 inh = ALDH1A1 (human) enzyme inhibition | Purified ALDH1A1, NADH fluorescence, propionaldehyde substrate | Potency, µM (titrated, usually from 75.3 µM), for inactives: at the top dose activity, negative = inhibition, usual class: inhibitors | 220,000 tested, 7.3% active | AID 1030; active means well fitted inhibition curve with a large enough effect, not every such curve was filed as active; inconclusive means small, poorly fitted or top-dose-only effect, or another doubt; inactive means no such curve, though single readings can be large or run the other way;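 further: potency means the concentration at half of the fitted maximal effect; plate controls were no enzyme wells and a reference inhibitor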
Target sequence (P00352 whole entry, looked up): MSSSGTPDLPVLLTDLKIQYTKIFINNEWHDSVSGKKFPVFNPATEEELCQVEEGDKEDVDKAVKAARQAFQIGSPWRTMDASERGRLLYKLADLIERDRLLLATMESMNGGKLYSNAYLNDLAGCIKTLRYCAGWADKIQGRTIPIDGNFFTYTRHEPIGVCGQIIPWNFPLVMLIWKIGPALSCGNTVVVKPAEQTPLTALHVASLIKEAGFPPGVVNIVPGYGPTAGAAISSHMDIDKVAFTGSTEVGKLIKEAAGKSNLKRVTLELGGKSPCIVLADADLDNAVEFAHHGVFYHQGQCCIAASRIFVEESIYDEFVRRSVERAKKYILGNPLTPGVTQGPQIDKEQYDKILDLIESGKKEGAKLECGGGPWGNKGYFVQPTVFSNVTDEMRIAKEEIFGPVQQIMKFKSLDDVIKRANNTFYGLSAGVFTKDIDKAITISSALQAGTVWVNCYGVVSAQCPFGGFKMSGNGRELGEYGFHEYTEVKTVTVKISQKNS
* marks the source's active call; other numbers are inactive results; u = inconclusive; x = no result shown; [ ] = another dose, or the depositor's remark. This is a sample that favours compounds with a hit; in the whole collection about 11% have one here. Unless noted, the call rests on the fitted dose curve; in most records, active means well fitted curve in the direction sought with a large enough effect; inconclusive means small, poorly fitted or top-dose-only effect, or another doubt; inactive means no such curve, though single readings can be large; an effect the other way counts as inactive or inconclusive.

SMILES	HPGD inh	CBFb RUNX1 block	PNC inhibitor	HTT aggregate	HTT cytoprotect	ALDH1A1 inh
COCCN1Cc2cc3cc(C)ccc3nc2SC1=Nc1ccc(OC)cc1	x	0%	x	10%[9.22 µM]	19%[10 µM]	-15%
CCCCNc1nc(C)nc2c1nc(-c1ccccc1)n2CCN1CCCC1	u	11%	x	x	-32%	u
CCn1c(C)cc(/C=C2/SC(=S)NC2=O)c1C	u	-24%	-22	u	-18%[10 µM]	u
O=C(CCSc1ccccc1)N1CCN(C(=O)c2ccco2)CC1	-14%	5%	-91*	6%	2%	22µM*
Cn1c(N)c(C(=O)COC(=O)c2ccc3c(c2)C(=O)N(c2ccc(Cl)cc2)C3=O)c(=O)n(C)c1=O	x	0%	x	22%	-15%	0%
CC(=O)Cc1nsc(NC(=O)c2ccc(-c3cc(Cl)ccc3Cl)o2)n1	x	-15%	x	4%	-74%	u
CCC(C)(C#CCN1CCCCC1)OC(C)=O (centres undefined)	x	3%	x	18%[9.22 µM]	26%[10 µM]	12%
C=CCn1c(Cc2c[nH]c3ccccc23)n[nH]c1=S	-23%	-2%	12	10%	15%	8.9µM*
COc1ccc(-n2c(N)c(C(=O)NCC3CCCO3)sc2=S)cc1 (centres undefined)	16µM*	-6%	48	-17%	11%	u
CCCCN(CC)C(=O)CSc1cc(=O)n(C)c2ccccc12	7.1µM*	2%	28	-8%	7%	u
O=C(Nc1ccc(C(=O)N2CCCC2)cc1)c1ccccc1[N+](=O)[O-]	x	3%	x	-7%	x	7%
CC1(C)CC(=O)C2=C(C1)N=C1SCCC(=O)N1C2c1cccc([N+](=O)[O-])c1 (centres undefined)	x	4%	x	u	25%	10µM*
COc1ccc(S(=O)(=O)/N=C2/NC(=O)/C(=C\c3cc(OC)c(OC)cc3[N+](=O)[O-])S2)cc1	5µM*	-7%	-19	8%	-14%	u
Cc1cc2ncc(-c3ncc(C(F)(F)F)cc3Cl)cn2n1	-6%	11%	-81*	10%	-28%[10 µM]	7%
CN1/C(=C\C(=O)COc2ccc3c(c2)OCO3)C(C)(C)c2ccccc21	u	-25%	52	22µM*	-19%	-9%
CCOC(=O)C1CCN(c2c(NCc3ccc(C(=O)Nc4ccc(C)cc4)cc3)c(=O)c2=O)CC1	x	6%	x	15%[9.22 µM]	-4%[10 µM]	x
CC(C)(C)C1CCC2(CC1)C(C#N)=C(SCC(=O)Nc1ccccc1)NC(=O)C2C#N (centres undefined)	u	-4%	24	u	-46%	8.9µM*
CCOC(=O)N/N=C1/C[C@@H](O)[C@@H](O)[C@@H]2[C@@H]3C(=O)N(C[C@@H]4CCCO4)C(=O)[C@H]3CC[C@H]12	x	-3%[13.1 µM]	x	x	-5%[10 µM]	1%[13.5 µM]
CCOC(=O)c1cc(=O)c2c([N+](=O)[O-])ccc(OC)c2o1	-9%	7%	-5	2%	x	0%
COc1ccc(C[N+](C)(C)N)cc1OC	-3%	x	x	x	-9%[10 µM]	-3%[13.5 µM]
Cc1ccc(S(=O)(=O)Nc2ccc3nc(C)sc3c2)cc1	-28%	0%	u	14µM*	-48%	-2%
COc1ccc2c(c1)CC/C(=C\C=C\c1ccccc1)C2=O	-21%	-8%	-17	u	7%[10 µM]	28µM*
Cc1nc(-c2ccc(C(=O)N3CCCC3)cc2)cs1	x	1%	x	5%	-86%	25µM*
O=C(O)C1C(c2ccccc2)C(C(=O)Oc2ccccc2)C1c1ccccc1 (centres undefined)	-5%	2%	u	2%	-6%	16µM*
CCc1ccc2[nH]c(=O)c(CN(CCN(CC)CC)C(=S)NCc3ccco3)cc2c1	x	3%	x	14%[9.22 µM]	-5%[10 µM]	u
SMILES	HPGD inh	CBFb RUNX1 block	PNC inhibitor	HTT aggregate	HTT cytoprotect	ALDH1A1 inh
Cc1c(C(=O)OC2CCCC2C)[nH]c2c1C(=O)CCC2 (centres undefined)	-15%	19%	22	u	-16%	8.9µM*
O=c1c(-c2cc(F)cc(F)c2)nc2cnc(N3CCOCC3)nc2n1CCc1ccccc1	x	x	x	x	-12%	u
CC[C@H](C)[C@H](NC(=O)[C@H](C)NC(=O)[C@H](Cc1cnc[nH]1)NC(=O)[C@@H]1CCCN1C(=O)CNC(=O)[C@H](CC(C)C)NC(=O)[C@H](CC(C)C)NC(=O)[C@H](Cc1ccc(O)cc1)NC(=O)CNC(=O)[C@H](C)NC(=O)[C@H](CO)NC(=O)[C@H](CC(N)=O)NC(=O)[C@H](CC(C)C)NC(=O)[C@@H](NC(=O)[C@H](Cc1c[nH]c2ccccc12)NC(=O)CN)[C@@H](C)O)C(=O)O	x	21%	x	x	x	x
Cn1c(=O)c2[nH]c(COCc3nc4c([nH]3)c(=O)n(C)c(=O)n4C)nc2n(C)c1=O	-5%	x	x	x	-5%[10 µM]	10%[13.5 µM]
COc1cccc(-c2nccc(NCc3cnc(C)cn3)n2)c1	x	x	x	x	-49%	10%
Cc1cc(C(F)F)n2nc(C(=O)Nc3sc4c(c3C(N)=O)CCC4)nc2n1	-20%	-2%	1	-18%	2%[10 µM]	16µM*
COc1ccc(NC(=S)NNC(=O)Cn2nc([N+](=O)[O-])cc2C)cc1	-6%	-4%	-24	11%	-12%	-4%
COc1ccc(-c2cc(C(F)(F)F)nc(NCc3ccco3)n2)cc1OC	u	1%	14	-25%	-19%	u
Cc1nc(-c2ccc3c(c2)OCO3)cs1	-18%	4%	73	9%	-3%	5%
CC[C@H](C)[C@H](NC(=O)CNC(=O)[C@H](CCCNC(=N)N)NC(=O)[C@H](CO)NC(=O)[C@H](C)NC(=O)[C@H](Cc1ccc(O)cc1)NC(=O)[C@H](Cc1c[nH]c2ccccc12)NC(=O)[C@H](C)NC(=O)[C@@H]1CCCN1C(=O)[C@H](CC(N)=O)NC(=O)[C@@H](NC(=O)[C@H](CC(=O)O)NC(=O)[C@@H]1CCCN1C(=O)[C@@H](NC(=O)[C@H](CCCNC(=N)N)NC(=O)[C@@H](NC(=O)[C@H](CCC(=O)O)NC(=O)[C@H](CCSC)NC(=O)[C@H](CO)NC(=O)[C@H](Cc1cnc[nH]1)NC(=O)[C@H](CCCNC(=N)N)NC(=O)[C@H](Cc1cnc[nH]1)NC(=O)[C@@H](NC(=O)[C@H](CCCNC(=N)N)NC(=O)[C@@H](N)CO)[C@@H](C)O)[C@@H](C)CC)[C@@H](C)O)[C@@H](C)CC)C(=O)N[C@@H](CCCNC(=N)N)C(=O)N1CCC[C@H]1C(=O)N[C@H](C(=O)NCC(=O)N[C@@H](CCCNC(=N)N)C(=O)N[C@@H](Cc1ccccc1)C(N)=O)C(C)C	x	12%	x	x	x	x
Cc1cc2ccccn2c1C(=O)c1ccc(Cl)c([N+](=O)[O-])c1	x	u	x	u	-8%	2%
CCOc1ccc(C2C(C#N)=C(N)SC(N)=C2C#N)cc1OCC	22µM*	1%	34	14%	-27%[10 µM]	u
CC[C@H](C)[C@H](NC(=O)[C@H](Cc1ccc(O)cc1)NC(=O)[C@@H]1CCCN1C(=O)[C@H](CCCN=C(N)N)NC(=O)[C@H](CCCN=C(N)N)NC(=O)[C@@H]1CCCN1C(=O)[C@H](CCCCN)NC(=O)[C@H](CC(N)=O)NC(=O)[C@H](CCC(N)=O)NC(=O)[C@H](Cc1ccc(O)cc1)NC(=O)[C@H](CC(C)C)NC(=O)[C@@H]1CCC(=O)N1)C(=O)N[C@@H](CC(C)C)C(=O)O	x	7%	x	x	x	x
Cc1ccccc1Cn1ccc(=NCc2ccccc2)cc1	-1%	1%	-27	18µM*	x	9%
Cc1cccc(N2CCN(C(=O)c3ccc(NS(=O)(=O)c4c(C)noc4C)cc3)CC2)c1C	-21%	-4%	45	20µM*	8%[10 µM]	14µM*
N#CCc1ccc(NC(=O)/C=C/c2ccc([N+](=O)[O-])o2)cc1	x	-14%	x	u	-129%	20µM*
N/C(=N\OC(=O)C(c1ccccc1)c1ccccc1)c1cccnc1	-7%	6%	8	0.71µM*	12%	u
CC(N)CCCP(=O)(O)O (centres undefined)	x	6%	x	x	-8%	-1%
Cc1cccc(NC(=S)N2CCCCCC2)c1	3%	-1%	-106*	-3%	x	u
Cn1cnnc1SCC(=O)Nc1ccc2nc(SCc3ccccc3F)sc2c1	-24%	-9%	-13	u	-18%	13µM*
Cc1ccc(F)c(C2C3C=CCC(c4cccc(-c5ccc(N(C)C)cc5)c4)C3C(=O)N2Cc2ccccc2)c1 (centres undefined)	x	-14%	x	3.2µM*	-38%[10 µM]	x
c1ccc(C2=Nn3c(nnc3-c3ccncc3)SC2)cc1	-12%	2%	48	10µM*	25µM*	14%
CS/C(Nc1cc(Cl)ccc1Cl)=C(/C#N)C(=O)c1ccco1	x	2%	x	4%[9.22 µM]	-78%[10 µM]	u
COC(=O)c1cc(=O)c(O)c2c(O)c(O)ccc2c1	7.9µM*	x	x	x	x	11µM*
